Source: PubChem (National Center for Advancing Translational Sciences (NCATS))
Most compounds without a hit are left out; they make up all but 18% or so of the library.
CtBP-E1A inh: blocks the CtBP interaction with E1A. AlphaScreen GST-E1A/His-CtBP binding, 1536-well; stronger effect = lower value. AID 651724. activity change, % (test concentration not listed). actives 0.49% (n = 340,000); in the data active = activity change below about -65%; inconclusive = mostly about -30% to -63%
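GST-E1A and His-tagged CtBP (125 nM each as 5X stock) were preincubated with pin-transferred compound for 2 h at 37 °C in the dark, then glutathione donor and nickel acceptor beads were added for 1 h before AlphaScreen reading.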
TDP1 inh: blocks human tyrosyl-DNA phosphodiesterase 1; Potency, µM (series often up to 130 µM), without a hit: at the top dose activity change, negative = inhibition, hits mostly inhibitors; AID 485290; Q9NUW8; actives 0.28% (n = 350,000); recombinant TDP1, AlphaScreen DNA substrate cleavage; also: potency is read from the fitted curve at half-maximal effect; nearly all actives have a fitted effect of over 40% in size
Target sequence (Q9NUW8 whole entry, looked up): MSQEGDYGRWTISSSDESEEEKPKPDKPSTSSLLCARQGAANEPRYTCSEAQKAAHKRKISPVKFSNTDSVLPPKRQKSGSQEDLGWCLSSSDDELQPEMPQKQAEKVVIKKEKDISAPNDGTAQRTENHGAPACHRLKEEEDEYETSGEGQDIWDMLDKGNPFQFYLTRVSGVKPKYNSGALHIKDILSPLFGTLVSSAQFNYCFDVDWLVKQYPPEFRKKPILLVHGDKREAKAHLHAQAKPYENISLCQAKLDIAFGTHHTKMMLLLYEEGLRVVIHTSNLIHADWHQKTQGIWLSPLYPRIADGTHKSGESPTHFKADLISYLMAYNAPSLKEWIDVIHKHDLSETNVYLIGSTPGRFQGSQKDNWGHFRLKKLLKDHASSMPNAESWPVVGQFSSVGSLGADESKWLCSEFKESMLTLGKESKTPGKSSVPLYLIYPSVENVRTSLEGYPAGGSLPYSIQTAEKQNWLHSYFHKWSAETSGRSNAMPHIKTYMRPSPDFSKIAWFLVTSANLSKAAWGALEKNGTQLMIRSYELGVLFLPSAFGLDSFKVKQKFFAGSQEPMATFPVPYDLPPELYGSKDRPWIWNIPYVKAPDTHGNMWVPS
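Recombinant E. coli-expressed Tdp1 (1 nM) preincubated with compound 15 min at RT, then 5'-biotin/3'-phosphotyrosine-FITC DNA substrate (15 nM) added for 5 min. AlphaScreen beads (10 ug/ml) added, 10 min RT; tyrosine-FITC cleavage read as signal loss.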
DT40 TDP1 CPT: DT40-hTDP1 cell growth loss with CPT | actives 12% (n = 420,000) | chicken DT40 Tdp1-/-;hTDP1 cells + 20 nM CPT, ATP luminescence, 48 h | Potency, µM (highest dose often 46.2 µM), for the others: at the highest dose activity change, negative = growth inhibition, usual class: inhibitors; also: potency is read from the fitted curve at half-maximal effect; nearly all actives have a fitted effect of over 55% in size
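Chicken DT40 Tdp1-/- cells stably complemented with human TDP1 were seeded at 400 cells/well in medium containing 20 nM camptothecin, exposed to pin-transferred compounds, and grown at 37 °C for at least 48 hr. Viability was read as ATP luminescence.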
IL-1B inflam inh: inflammasome signaling inhibition, IL-1 beta readout; THP-1 LPS/ATP IL-1B secretion, AlphaLISA, 16 h; stronger effect = lower value; activity change, % at 57.5 µM; actives 4.7% (n = 360,000); AID 743279; in the data active = activity change below about -50%; inconclusive = mostly about -30% to -49%
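THP-1 cells pretreated 1 hr with compounds (up to 57.5 uM final), then stimulated with LPS (250 ng/mL final) plus ATP (1.25 mM final); secreted IL-1B measured by AlphaLISA after 16 hr, decreased signal indicating inhibition.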
DT40 TDP1 no CPT: qHTS for Inhibitors of human tyrosyl-DNA phosphodiesterase 1 (TDP1): qHTS in cells in absence of CPT; AID 686978, 2013; actives 15% (n = 420,000); DT40 Tdp1-/- hTDP1 cells, no CPT, ATP luminescence, 48 h; Potency, µM (doses to about 46.2 µM), inactives show at the top dose activity change, negative = growth inhibition, actives largely listed as inhibitors; also: potency is read from the fitted curve at half-maximal effect; nearly all actives have a fitted effect of over 55% in size
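Chicken DT40 Tdp1-/- cells stably complemented with human TDP1 were seeded at 400 cells/well with DMSO in place of 20 nM camptothecin. After compound pinning, cells grew at least 48 hr at 37 °C; viability read by CellTiter-Glo luminescence.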
Six1-Eya2 blk: inhibitors of human Six1/Eya2 interaction; AlphaScreen GST-Six1/His-Eya2 binding, biochemical; stronger effect = lower value; activity change, % (no concentration beside the values); actives 0.56% (n = 360,000); in the data active = activity change below about -65%; inconclusive = mostly about -30% to -63%
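AlphaScreen luminescence read after one hour at 37 °C in darkness. Pin-transferred compounds met GST-Six1 and His-Eya2 protein (5X stock 250 nM/500 nM) plus glutathione donor and Ni-chelate acceptor beads (5X, 50 ug/mL).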
Starred values were filed as active, the others as inactive; ? = inconclusive; / = no result shown; [ ] = remark or other dose. Unless noted, calls follow the shape of the dose curve; as a rule, active = well fitted curve in the direction sought with a large enough effect; inconclusive = small, poorly fitted or top-dose-only effect, or another doubt; inactive = no such curve, though single readings can be large; an effect the other way counts as inactive or inconclusive. % is scaled to controls: 0 for no effect and ±100 for the full control effect.

SMILES	CtBP-E1A inh	TDP1 inh	DT40 TDP1 CPT	IL-1B inflam inh	DT40 TDP1 no CPT	Six1-Eya2 blk
O=C(O)C1CC=CCC1C(=O)N1CCc2ccccc21 (stereo not drawn)	4	22µM*	-14%	29	-6%	-4
Cc1cc(Cl)c(S(=O)(=O)N2CCN(c3ccc(F)cc3)CC2)cc1OCC(=O)NC1CCCCC1	-17	5%	12µM*	-75*	8.2µM*	-9
Cn1c(=O)c2c(nc(NCCNC(=O)c3ccco3)n2Cc2ccccc2Cl)n(C)c1=O	-3	4%	-27%	21	?	1
Cc1ccc(Cl)cc1NC(=O)/C(C#N)=C/c1c(C)n(Cc2ccccc2)c2ccccc12	/	0%[12.3 µM]	?	/	?	/
Cc1ccc(S(=O)(=O)N(CC(=O)Nc2ccccc2C(=O)O)c2cccc(Cl)c2C)cc1	1	-5%	?	15	?	-4
C/C(=N\NC(=O)c1cccnc1)c1ccccc1	2	5%	-4%	-5	3%	0
CCN(Cc1ccccc1)S(=O)(=O)c1ccc(C(=O)N(CCCN(C)C)c2nc3c(F)cccc3s2)cc1	-26	11%	?	-77*	?	-24
Cc1nnc(SC(=O)N2c3ccccc3Sc3ccccc32)s1	5	1%	13µM*	-101*	10µM*	-3
CCCCC[C@@H](C)N1C[C@@H](COCc2ccccc2)Oc2cc(N3CCC[C@H]3CO)ccc2S1(=O)=O	-12	/	?	0	?	-14
Cc1onc(-c2ccccc2Cl)c1C(=O)NCCCN1CCOCC1	2	5%	-22%	-3	-17%	9
CC1=NN(C(=O)c2c(Br)c(C)nn2C)C(O)(C(F)(F)F)C1 (stereo not drawn)	0	5%	1.2µM*	90	1µM*	2
Cc1ccc(-c2noc(-c3ccoc3C)n2)cc1	2	3%	-23%	11	?	5
CCc1ccc(S(=O)(=O)Nc2ccc(-c3ccc4nnc(C)n4n3)cc2)s1	/	-5%	?	48	?	-18
Cc1ccc(S(=O)(=O)c2cnc(SCC(=O)Nc3cc(C)cc(C)c3)nc2N)cc1	/	2%	?	/	16µM*	/
COc1cccc(OCC(O)CNC(C)c2ccccc2)c1 (stereo not drawn)	1	6%	?	-25	?	2
CC(C)Cn1c(O)c2ccc(C(=O)N=NC(=O)c3cccnc3)cc2c1O	-4	3%	-12%	13	-15%	7
C=C(C)C1CCC(C)=C1CC(C)(C)/C=N\n1cnnc1 (stereo not drawn)	12	7%	10µM*	13	21µM*	-1
Cc1ccccc1-c1nc(CS(=O)(=O)CC(=O)NCc2ccc(F)cc2)c(C)o1	-2	/	?	-3	?	0
CCOC(=O)C(CCCOc1ccc(C)cc1)C(=O)OCC	53	0%	-11%	8	-9%	37
Cc1ccc(-c2cc(C(=O)N/N=C/c3ccco3)n[nH]2)s1	-13	2%	-26%	-7	?	-4
CCc1ccc(C(=O)NC(=S)Nc2ccc3c(c2)OCCO3)cc1	1	5%	?	-5	?	-28
O=C(COc1ccc(C(F)(F)F)cc1[N+](=O)[O-])Nc1cccc(C(F)(F)F)c1	7	3%	24%	-10	-16%	2
Cc1nc2cc(NCc3nc4ccccc4n3Cc3ccccc3)ccc2n1C	11	10%	23µM*	-83*	?	-9
COC(=O)c1cccc2c1-c1ccccc1/C2=N\NC(N)=O	/	/	?	?	15µM*	0
Cc1ccccc1-n1ncc2c(SCC(=O)N3c4ccccc4CC3C)ncnc21 (stereo not drawn)	9	2%	29µM*	-92*	20µM*	-11
